Parameters in all cases: species or system human, MV4-11 + K-562 + COLO205 + SK-N-BE2 + OVCAR-8
One assay concerns ACVR1B. To be noted: read-out: apparent Kd, n = 1.
The next assay relates to CAMK4. The note with it: read-out: apparent Kd; compound concentrations: 100 nM and 1000 nM (sheet 'Samples'), CATDS: 0.20736458349595299; n = 1.
In another assay the test system is COX5A. To be noted: read-out: apparent Kd; compound concentrations: 100 nM and 1000 nM (sheet 'Samples'), CATDS: 0.27607589651393999; n = 1.
Another assay has as its system DDR1. The note with it: read-out: apparent Kd; compound concentrations: 100 nM and 1000 nM (sheet 'Samples'), CATDS: 0.21513236479032799; n = 1.
In the next assay the test system is ACVR1. The note with it: read-out: apparent Kd; compound concentrations: 100 nM and 1000 nM (sheet 'Samples'), CATDS: 0.106513578189519; n = 1.
The next assay relates to ACVR2B. To be noted: read-out: apparent Kd, n = 1.
A further assay concerns ADCK3. To be noted: read-out: apparent Kd; compound concentrations: 100 nM and 1000 nM (sheet 'Samples'), CATDS: 9.7735008507333701E-2; n = 1.
The subject of the next assay is RET. To be noted: read-out: apparent Kd; compound concentrations: 100 nM and 1000 nM (sheet 'Samples'), CATDS: 0.12802615197662401; n = 1.
In another assay the test system is RIPK2. To be noted: read-out: apparent Kd; compound concentrations: 100 nM and 1000 nM (sheet 'Samples'), CATDS: 0.29852587031983902; n = 1.
The next assay concerns RIPK3. To be noted: read-out: apparent Kd; compound concentrations: 100 nM and 1000 nM (sheet 'Samples'), CATDS: 9.0295884260328696E-2; n = 1.
A further assay has as its system TGFBR1. To be noted: read-out: apparent Kd, n = 1.
The subject of the next assay is CSNK1A1. The note with it: read-out: apparent Kd; compound concentrations:100 nM and 1000 nM (sheet 'Samples'); n = 1.
A further assay has as its system CSNK1D. The note with it: read-out: apparent Kd; compound concentrations:100 nM and 1000 nM (sheet 'Samples'); n = 1.
The test system of another assay is CSNK1E. The note with it: read-out: apparent Kd; compound concentrations:100 nM and 1000 nM (sheet 'Samples'); n = 1.
The next assay deals with MAP2K4. To be noted: read-out: apparent Kd; compound concentrations:100 nM and 1000 nM (sheet 'Samples'); n = 1.
Another assay relates to CSNK2A1;CSNK2A3. To be noted: read-out: apparent Kd; compound concentrations:100 nM and 1000 nM (sheet 'Samples'); n = 1.
Another assay has as its system CSNK2A2. To be noted: read-out: apparent Kd; compound concentrations:100 nM and 1000 nM (sheet 'Samples'); n = 1.
Another assay deals with PRKD2. To be noted: read-out: apparent Kd; compound concentrations:100 nM and 1000 nM (sheet 'Samples'); n = 1.
The subject of a further assay is PRKD3. To be noted: read-out: apparent Kd; compound concentrations:100 nM and 1000 nM (sheet 'Samples'); n = 1.
The test system of the next assay is GAK. The note with it: read-out: apparent Kd; compound concentrations:100 nM and 1000 nM (sheet 'Samples'); n = 1.
A further assay concerns MAPKAPK2. To be noted: read-out: apparent Kd; compound concentrations:100 nM and 1000 nM (sheet 'Samples'); n = 1.
Another assay relates to TGFBR2. The note with it: read-out: apparent Kd; compound concentrations:100 nM and 1000 nM (sheet 'Samples'); n = 1.
Another assay relates to TNIK. The note with it: read-out: apparent Kd; compound concentrations:100 nM and 1000 nM (sheet 'Samples'); n = 1.
Another assay deals with ACOX3. The note with it: read-out: apparent Kd; compound concentrations: 100 nM and 1000 nM (sheet 'Samples'), CATDS: 0.63885197419414497; n = 1.
For the next assay, the system named is FECH. The note with it: read-out: apparent Kd; compound concentrations: 100 nM and 1000 nM (sheet 'Samples'), CATDS: 0.41072954272515799; n = 1.
The test system of another assay is TAOK1. To be noted: read-out: apparent Kd; compound concentrations:100 nM and 1000 nM (sheet 'Samples'); n = 1.
The mark [1] stands for this setting: compound concentrations:100 nM and 1000 nM (sheet 'Samples').

Molecules are shown by their SMILES. Like-named read-outs stand apart in the source and are kept apart here.

For `COc1ccc2cc(-c3c(-c4ccncc4)nc(-c4ccc(S(C)=O)cc4)n3C)ccc2c1` (centres unmarked) [SB-437013], the potency estimated from few doses is 810 nM in the assay on ACVR1B (compound concentrations: 100 nM and 1000 nM (sheet 'Samples'), CATDS: 0.34398750715430798); 2240 nM in the assay with CAMK4; 1190 nM with COX5A; 2040 nM with DDR1.
Regarding `Cl.c1ccc(-c2ccc3c(Nc4ccc5[nH]ncc5c4)ccnc3c2)nc1` [GW440137A], the potency estimated from few doses is 766 nM in the assay on ACVR1B (compound concentrations: 100 nM and 1000 nM (sheet 'Samples'), CATDS: 0.112387102296717); 904 nM in the assay on ACVR1; 11.9 nM in the assay on ACVR2B (compound concentrations: 100 nM and 1000 nM (sheet 'Samples'), CATDS: 0.67382048852526699); 1200 nM in the assay on ADCK3; 525 nM in the assay on RET; 58.9 nM in the assay with RIPK2. Also, the potency estimated from few doses in the assay with RIPK3 was 1600 nM; in the assay on TGFBR1 (compound concentrations: 100 nM and 1000 nM (sheet 'Samples'), CATDS: 8.5016049032497404E-2), 2060 nM.
For the molecule `Cl.c1ccc(-c2nc3n(c2-c2ccc4c(c2)OCO4)CCC3)nc1` [SB-400868-A], the potency estimated from few doses was 87 nM with ACVR1B (setting [1]); 369 nM with CSNK1A1; 150 nM with CSNK1D; 262 nM with CSNK1E; 1900 nM in the assay with MAP2K4.
Turning to `Cc1cccc(-c2nc(Nc3ccc4[nH]ncc4c3)c3ccccc3n2)n1` [GW857175X], the potency estimated from few doses in the assay on ACVR1B (setting [1]) was 89 nM; in the assay with CSNK2A1;CSNK2A3, 4.12 nM; in the assay with CSNK2A2, 3.3 nM; with PRKD2, 8.89 nM; with PRKD3 it was 35.5 nM.
Consider `c1ccc(-c2n[nH]cc2-c2ccnc3ccccc23)nc1` [GW271431X], for which the potency estimated from few doses with ACVR1B (setting [1]) is 18.8 nM; with ACVR2B (setting [1]), 555 nM; in the assay with CSNK1A1 it was 628 nM; with CSNK1D it was 398 nM; in the assay with CSNK1E, 712 nM; in the assay with GAK, 465 nM. Moreover, the potency estimated from few doses in the assay on MAPKAPK2 is 1680 nM; with PRKD2, 1430 nM; with TGFBR1 (setting [1]), 9.71 nM; in the assay on TGFBR2 it was 113 nM; in the assay with TNIK it was 1380 nM.
For `Cc1ccc(NC(=O)c2cccc(C#N)c2)cc1-c1ccc(C(=O)Nc2ccncc2)cc1` [GSK1398463A], the results for the potency estimated from few doses in the assay with ACOX3 and in the assay on FECH were 513 nM and 1300 nM, respectively.
With `Nc1nc(-c2ccccn2)c(-c2ccnc3ccccc23)s1` [GW548057X], the potency estimated from few doses in the assay on ACVR1B (setting [1]) was 76.2 nM; with ACVR2B (setting [1]) it was 1790 nM; with CSNK1A1, 893 nM; with CSNK1D, 1800 nM; with CSNK1E, 2100 nM; in the assay on TAOK1 it was 1700 nM.
